The text below walks through data of PubChem BioAssay (NCI).

Molecules are shown by their SMILES. Compounds without any hit were thinned out: in the full panel of roughly 83,000, 20% have a hit.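 Method: cells in 96-well plates; compound added at one concentration; 48 h incubation; percent growth measured; values under 10 scored active.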 Values without a mark were called inactive. Active and inactive are the calls of the source.

Common to all, as to test: NCI-60 one-dose screen, 48 h (100 = growth as untreated, 0 = no growth, -100 = all killed)
What all share (settings): 10 µM unless noted

Assay [1] concerns DU-145 prostate.
In assay [2] the test system is K-562 leukemia.
The test system of assay [3] is MALME-3M melanoma.
Assay [4] concerns MDA-MB-231 breast.
The test system of assay [5] is RXF 393 renal.
For assay [6], the system named is SF-268 CNS.
For assay [7], the system named is SF-295 CNS.
Assay [8] concerns UACC-257 melanoma.
In assay [9] the test system is M14 melanoma.

With `CCCCCCCCCCCCCC(=O)C(C)N` (stereo not given), the growth in assay [1] was 7.93% (active); in assay [2], -44.3% (active); in assay [3], 77.8%; in assay [4] it was -54.1% (active); in assay [5] it was 28%; in [6], 37.7%. For the same molecule, the growth in [7] is 56.3%; in assay [8] it was 91.6%; in assay [9], 63.7%.
With `CC/C=C\C[C@H](O)C/C=C1/C(=O)C=C[C@@H]1C/C=C\CCCC(=O)NC`, the growth in assay [1] is 15%; in assay [2] it was 0.291% (active); in assay [3] it was -27.9% (active); in [4] it was 26.5%; in assay [5], -79.1% (active); in [6], 27.7%. Also, the growth in [7] was 8.54% (active); in assay [8], -19% (active); in assay [9], 6.09% (active).
Turning to `O=c1[nH]c(-c2ccccn2)nc2sc3c(c12)CCCCC3`, the growth in assay [1] is 48.8%; in assay [2] it was 21.4%; in [3], 75.3%; in assay [4] it was 52.4%; in [5], 70.4%; in assay [6], 47.6%. Moreover, the growth is 33.1% in assay [7], 73.4% in assay [8] and 43.3% in [9].
As to `COc1cc(/C=N/N(C)C)ccc1O`, the growth in [1] is 110%; in [2], 101%; in [3] it was 105%; in assay [4], 93.1%; in assay [5], 105%; in assay [6], 101%. Also, the growth in [7] is 104%; in assay [8], 89.1%; in assay [9], 108%.
As for `Cc1ccn2c(-c3csc(Nc4cccc(O)c4)n3)c(C)nc2c1`, the growth is 17.7% in [1]; 2.56% (active) in assay [2]; 65.4% in [3]; -1.81% (active) in [4]; 0.213% (active) in [5]; 39.5% in [6]. The growth is 16.3% in assay [7], 77.2% in assay [8] and 16% in assay [9].
`CCOC(=O)CC(=O)c1c(C)cc(C)cc1C`: the growth in assay [1] was 110%; in [2], 112%; in assay [3], 113%; in [4], 103%; in assay [5], 100%; in assay [6], 107%. The growth in assay [7] was 103%; in [8] it was 112%; in assay [9], 99.6%.
Turning to `COc1cc(-c2cnc3nonc3n2)c(OC)c2c1OCO2`, the growth is 113% in [1]; 49.2% in assay [2]; 91.5% in assay [3]; 89.4% in [4]; 90.9% in assay [5]; 99% in assay [6]. The growth in assay [7] was 104%; in assay [8] it was 93.6%; in assay [9] it was 107%.
For the molecule `O=C(COCc1c(-c2ccccc2)no[n+]1[O-])Nc1ccc(C(=O)/C=C/c2ccc3c(c2)OCO3)cc1`, the growth in assay [1] is 116%; in assay [2] it was 92.4%; in assay [3], 123%; in [4] it was 101%; in [5], 95.9%; in assay [6] it was 97.9%. Moreover, the growth in assay [7] is 103%; in [8], 93.3%; in assay [9] it was 109%.
As for `CCOC(=O)c1c2c(n3ccc(NC(=O)CCN(CC)CC)cc13)C(=O)c1ncccc1C2=O`, the growth in assay [1] was 66.5%; in [2], 49.7%; in assay [3] it was 76.9%; in [4], 42.4%; in assay [5], 67.2%; in assay [6], 41.9%. Besides, the growth is 38% in [7], 57.3% in [8] and 49.7% in [9].
Consider `CC(=O)C1=C(O)C=C2Oc3c(C(=O)/C=C/c4c(Cl)cccc4Cl)c(O)c(C)c(O)c3[C@]2(C)C1=O`, for which the growth in assay [1] was 6.3% (active); in assay [2] it was -26.7% (active); in assay [3] it was -67.7% (active); in assay [4], -63.4% (active); in assay [5] it was -48.9% (active); in assay [6], -20.4% (active). Further, the growth in assay [7] was -37% (active); in assay [8] it was -37% (active); in [9], -10.9% (active).
For `CC[n+]1ccc2c(c1)C(=O)c1nccc3c1c-2nc1ccccc13`, the growth in [1] is -10.9% (active); in assay [2], 20%; in [3], -85.5% (active); in assay [4] it was -8.92% (active); in assay [5] it was -2.9% (active); in assay [6] it was -16.4% (active). For the same molecule, the values for the growth in assay [7], in assay [8] and in [9] were -27.6% (active), -8.02% (active) and -16.3% (active), respectively.
`CC/C=C\C[C@H](F)C/C=C1/C(=O)C=C[C@@H]1C/C=C\CCCC(=O)O`: the growth was 66.3% in assay [1]; 10.3% in [2]; 59.2% in assay [3]; 73% in [4]; 75% in assay [5]; 82.3% in assay [6]. Moreover, the values for the growth in [7], in assay [8] and in assay [9] were 96.2%, 49.7% and 32.1%, respectively.
On to `Clc1cccc(Nc2nc(Nc3cnc4ccccc4c3)c3[nH]cnc3n2)c1`, for which the growth in assay [1] is 82.6%; in assay [2] it was 81.5%; in assay [3], 116%; in assay [4], 47.7%; in assay [5], 69.7%; in [6], 82.4%. Also, the values for the growth in assay [7], in [8] and in [9] were 94.6%, 81.7% and 88%, respectively.
Consider `COc1ccc(-c2c(C)noc2-c2ccc(O)cc2O)cc1`, for which the growth is 64.4% in assay [1]; 39.6% in assay [2]; 103% in [3]; 108% in [4]; 90.7% in assay [5]; 82% in assay [6]. Besides, the growth in assay [7] was 97.6%; in assay [8] it was 111%; in assay [9] it was 103%.
With `CCN(CC)C12CCCCC1(C)C(C#N)(C#N)C(C#N)=C(N)O2` (stereo not given), the growth in assay [1] was 107%; in [2] it was 95.5%; in assay [3] it was 92.3%; in [4], 108%; in assay [5], 144%; in [6] it was 99.6%. For the same molecule, the results for the growth in assay [7], in [8] and in assay [9] were 98%, 114% and 102%, respectively.
